# Reference: PubChem BioAssay (EPA / NIEHS)
# “And” between values parts separate entries of the source, which are not always exact repeats. Equal entries are not always repeated. Some compounds were tested as several samples or in several runs, with calls that do not always agree. The source made the active and inactive calls. Rule for the calls: active = hit-call score of the fitted dose curve at least 0.9, where 1 is the maximum; inactive = score below 0.9. Peptide text beside a SMILES is read from it.
# System: not listed separately
# Assay: CCTE_Mundy_HCI_Cortical_NOG_BPCount: CCTE's Neurite Outgrowth Assay in rat cortical cells for Branch Point Count, Mundy Lab (AID 2284237)
# Details: not given
# Procedure, shortened: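 Measured 50.33 h after dosing, this morphology endpoint uses rat primary cortical cultures labelled for betaIII-tubulin. Branch points are quantified by high-content imaging, with DMSO as negative control and baseline.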
row,SMILES,outcome
1,Cc1noc(NS(=O)(=O)c2ccc(N)cc2)c1C,inactive
2,Cc1c(C(=O)c2c[nH]n(C)c2=O)ccc(S(C)(=O)=O)c1C1=NOCC1,inactive
3,COC(=O)[C@H](Cc1ccccc1)NC(=O)[C@@H](N)CC(=O)O (H-Asp-Phe-OMe),inactive
4,CCCCNS(=O)(=O)c1ccccc1,inactive

# Read-out: Collagen I, COL1A1 (gene 1277)
# Assay: BSK_MyoF_CollagenI: BioMAP Diversity Plus: MyoF Assay for Collagen I Biomarker Activity (AID 2284238)
# Details: primary human lung fibroblasts
# Procedure, shortened: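 Collagen I levels measured by ELISA on human lung fibroblast cultures 24 h post-dosing, with curve fitting in the positive direction relative to DMSO; SRB staining of parallel wells marked cytotoxicity.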
SMILES,outcome,AC50
CC=C(C)C=CC=C(C)C,inactive,
O=C(O)C(F)(F)C(F)(F)C(F)(F)C(F)(F)C(=O)O,inactive,
CCN1CN(CC)CN(CC)C1,inactive,
CCOC(=O)/C=C\C(=O)OCC,inactive,
CCc1cccc(C)c1N(C(=O)CS(=O)(=O)O)C(C)COC (stereo unspecified),inactive,
CCCCC1C(=O)N(c2ccccc2)N(c2ccccc2)C1=O,inactive,
COc1ccc(C(=O)/C(Br)=C\C(=O)O)cc1,inactive,
O=C(Cl)c1c(Cl)c(Cl)c(C(=O)Cl)c(Cl)c1Cl,inactive,
Cc1c(O)cccc1O,inactive,
CCCCCC1=CCCC1=O,inactive,
C=CC(=O)NCOCCCC,inactive,
CCOC(=O)C1=NN(c2ccc(Cl)cc2Cl)C(C)(C(=O)OCC)C1 (stereo unspecified),inactive,
Nc1cccc(N)n1,inactive,
O=C1CCCCCCCCCCCN1,inactive,
CCCCCCOC(=O)CCCCC(=O)OCCCCCC,inactive,
CCCCCCCCCCCC(C)=O,inactive,
CC/C=C\C/C=C\C/C=C\CCCCCCCC(=O)OC,,9.7 µM (active)
CC(c1cc(C(C)(C)C)cc(C(C)(C)C)c1O)c1cc(C(C)(C)C)cc(C(C)(C)C)c1O,inactive,
C=CC(=O)OCC(C)OCC(C)OCC(C)OC(=O)C=C (stereo unspecified),,30.4 µM (active)
Oc1ccc(/C=C/c2cc(O)cc(O)c2)cc1,inactive,
CC1=CC=C(C(C)C)CC1,inactive,
CCCCCCC=O,inactive,
C[N+](C)(C)CCCNS(=O)(=O)C(F)(F)C(F)(F)C(F)(F)C(F)(F)C(F)(F)C(F)(F)C(F)(F)C(F)(F)F,,48.6 µM (active) and 48.1 µM (active)

# Read-out: Collagen III, COL3A1 (gene 1281)
# Assay: BSK_MyoF_CollagenIII: BioMAP Diversity Plus: MyoF Assay for Collagen III Biomarker Activity (AID 2284239)
# Details: primary human lung fibroblasts
# Procedure, shortened: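 Collagen III biomarker quantified by ELISA in human lung fibroblast cultures 24 h after dosing. Activity fitted in the positive direction against DMSO as baseline.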
SMILES,outcome,AC50
CC=C(C)C=CC=C(C)C,inactive,
O=C(O)C(F)(F)C(F)(F)C(F)(F)C(F)(F)C(=O)O,inactive,
CCN1CN(CC)CN(CC)C1,inactive,
CCOC(=O)/C=C\C(=O)OCC,inactive,
CCc1cccc(C)c1N(C(=O)CS(=O)(=O)O)C(C)COC (stereo unspecified),inactive,
CCCCC1C(=O)N(c2ccccc2)N(c2ccccc2)C1=O,inactive,
COc1ccc(C(=O)/C(Br)=C\C(=O)O)cc1,inactive,20 µM (active)
O=C(Cl)c1c(Cl)c(Cl)c(C(=O)Cl)c(Cl)c1Cl,inactive,
Cc1c(O)cccc1O,inactive,
CCCCCC1=CCCC1=O,inactive,
C=CC(=O)NCOCCCC,inactive,
CCOC(=O)C1=NN(c2ccc(Cl)cc2Cl)C(C)(C(=O)OCC)C1 (stereo unspecified),inactive,
Nc1cccc(N)n1,inactive,
O=C1CCCCCCCCCCCN1,inactive,
CCCCCCOC(=O)CCCCC(=O)OCCCCCC,inactive,
CCCCCCCCCCCC(C)=O,inactive,
CC/C=C\C/C=C\C/C=C\CCCCCCCC(=O)OC,,10.6 µM (active)
CC(c1cc(C(C)(C)C)cc(C(C)(C)C)c1O)c1cc(C(C)(C)C)cc(C(C)(C)C)c1O,inactive,
C=CC(=O)OCC(C)OCC(C)OCC(C)OC(=O)C=C (stereo unspecified),,30.9 µM (active)
Oc1ccc(/C=C/c2cc(O)cc(O)c2)cc1,inactive,
CC1=CC=C(C(C)C)CC1,inactive,
CCCCCCC=O,inactive,
C[N+](C)(C)CCCNS(=O)(=O)C(F)(F)C(F)(F)C(F)(F)C(F)(F)C(F)(F)C(F)(F)C(F)(F)C(F)(F)F,,48.8 µM (active) and 50.1 µM (active)

# System: not listed separately
# Assay: CCTE_Mundy_HCI_hNP1_Casp3_7: CCTE's Caspase-Glo 3/7 Assay in human neuroprogenitor cells for Apoptosis, Mundy Lab (AID 2284240)
# Details: not given
# Procedure, shortened: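 Neuroepithelial-lineage stem cells from WA09 embryonic cells were treated with chemicals after 40–44 h of culture. Twenty-four hours later, caspase-3/7 activation was detected luminescently after a 30 min room-temperature reagent step, with DMSO as baseline.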
row,SMILES,outcome
1,O=C(O)C(F)(F)C(F)(F)C(F)(F)C(F)(F)C(=O)O,inactive
2,Cc1noc(NS(=O)(=O)c2ccc(N)cc2)c1C,inactive
3,Cc1c(C(=O)c2c[nH]n(C)c2=O)ccc(S(C)(=O)=O)c1C1=NOCC1,inactive
4,COC(=O)[C@H](Cc1ccccc1)NC(=O)[C@@H](N)CC(=O)O (H-Asp-Phe-OMe),inactive
5,CCCCNS(=O)(=O)c1ccccc1,inactive
